Assay in all cases: NCI-60 one-dose screen, 48 h (100 = growth as untreated, 0 = no growth, -100 = all killed)
Conditions in all cases: 10 µM unless noted

Experiment [1] relates to NCI-H226 lung.
The subject of experiment [2] is NCI-H322M lung.
Experiment [3] has as its system HOP-62 NSCLC.
Experiment [4] deals with NCI-H460 lung.
Experiment [5] deals with HOP-92 NSCLC.
For experiment [6], the system named is NCI-H522 lung.
In experiment [7] the test system is A549/ATCC NSCLC.
Experiment [8] has as its system 786-0 renal.
Experiment [9] relates to COLO 205 colon.

Compounds without any hit were thinned out: in the full panel of roughly 83,000, 20% have a hit.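 48-hour exposure, single concentration, 96-well plates; percent growth endpoint where 0 means no net growth. Active: below 10.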 Unmarked numbers belong to inactive results. Active and inactive are the calls of the source.

For the molecule `N#C/C(=C\c1ccc(F)cc1)n1nc2cccc(F)c2n1`, the growth is 97.6% in experiment [1]; 76.2% in [2]; 76.3% in experiment [3]; 39.2% in experiment [4]; 6.85% (active) in experiment [5]; 8.28% (active) in experiment [6]. The growth in experiment [7] is 78.7%; in experiment [8], 67.3%; in experiment [9] it was 67.1%.
As for `O=c1ccc(N=Nc2ccccc2)ccc1Cl`, the growth in [1] was 87.7%; in experiment [2], 103%; in [3] it was 93.9%; in [4], 98%; in experiment [5], 114%; in experiment [6] it was -22.6% (active). The growth was 103% in [7], 48.8% in experiment [8] and 68.4% in [9].
Regarding `COc1cc(C2CC(c3ccc(SC)cc3)=NN2C(C)=O)cc(OC)c1OC` (stereo not drawn), the growth was 85.3% in experiment [1]; 91% in experiment [2]; 80.1% in experiment [3]; 48.6% in [4]; 83.7% in experiment [5]; 35.2% in [6]. The growth in experiment [7] was 58%; in [8], 84.6%; in experiment [9], 64.6%.
For `Oc1ccc(C#CCOc2ccccc2)cc1CNCCN(Cc1ccccn1)Cc1ccccn1`, the growth in experiment [1] was 8.23% (active); in experiment [2], 13.6%; in [3], 13.3%; in [4], 5.58% (active); in [5], 42.5%; in [6] it was 9.5% (active). Also, the values for the growth in [7], in experiment [8] and in experiment [9] were 8.12% (active), 5.55% (active) and 13%, respectively.
Regarding `COc1cccc(-c2nn(-c3ccccc3)cc2-c2ccnc(N3CCOCC3)c2)c1`, the growth is 93.9% in [1]; 98.7% in [2]; 96.2% in [3]; 91.3% in experiment [4]; 66.3% in experiment [5]; 71.4% in [6]. For the same molecule, the figures for the growth in [7], in [8] and in experiment [9] were 86.8%, 99% and 98.5%, respectively.
For `CCCCOc1ccc(/C=N/NC(N)=S)cc1`, the growth is 68.9% in experiment [1]; 94.9% in experiment [2]; 116% in experiment [3]; 96.5% in experiment [4]; 68.2% in [5]; 8.46% (active) in experiment [6]. In addition, the figures for the growth in [7], in experiment [8] and in experiment [9] were 91.4%, 68.3% and 85%, respectively.
With `Cc1nc(/N=C(\N)NC(=O)Nc2ccccc2Cl)sc1C`, the growth in [1] was 68%; in [2], 51%; in experiment [3], 45%; in [4] it was 12.1%; in [5], 64.6%; in [6], 18.6%. Also, the growth was 47.8% in [7], 57.1% in experiment [8] and 12.2% in experiment [9].
Regarding `CNC(=O)c1[nH]cc(-c2ccccc2)c1-c1cc(OC)c2c(c1OC)OCO2`, the growth is 94.6% in experiment [1]; 103% in [2]; 94.5% in experiment [3]; 108% in [4]; 96.7% in experiment [5]; 87.9% in experiment [6]. Further, the growth in experiment [7] was 96.7%; in [8], 94.8%; in experiment [9], 102%.
On to `O=C(N=c1oc2ccccc2cc1-c1cc2ccccc2[nH]1)Nc1ccc(Cl)cc1`, for which the growth in [1] is 95.9%; in [2], 87.8%; in experiment [3], 83.3%; in [4], 99.6%; in experiment [5] it was 95.1%; in experiment [6] it was 88.4%. Further, the growth is 96.1% in experiment [7], 94.6% in [8] and 122% in [9].
Consider `C=C1C(=O)O[C@H]2[C@H]1CC/C(COC(=O)CCSSCCC(=O)OC/C1=C/CC[C@@]3(C)O[C@H]3[C@H]3OC(=O)C(=C)[C@@H]3CC1)=C\CC[C@@]1(C)O[C@@H]21`, for which the growth is 78.1% in experiment [1]; 94.6% in [2]; 72.3% in experiment [3]; 64% in experiment [4]; -57.7% (active) in experiment [5]; -79.8% (active) in experiment [6]. Besides, the growth in experiment [7] is 60.8%; in [8] it was -70.9% (active); in experiment [9], -72.5% (active).
`COc1cc(C(=O)c2cnc(-c3cccc4[nH]ccc34)[nH]2)cc(OC)c1OC`: the growth in experiment [1] is 45.7%; in [2], 35.3%; in [3], 33.8%; in experiment [4], 2.81% (active); in experiment [5], 17.5%; in experiment [6], -7.75% (active). For the same molecule, the values for the growth in [7], in [8] and in [9] were 24.5%, 6.82% (active) and -36.9% (active), respectively.
Take `N/C(=N\c1nc2ccccc2s1)NC(=O)Nc1cccc2ccccc12`: the growth in experiment [1] is 66.8%; in experiment [2], 41.8%; in [3], 34.5%; in [4] it was 10.7%; in [5], 48.4%; in [6], 5.26% (active). Further, the growth in experiment [7] is 27.7%; in experiment [8], 34.5%; in experiment [9], 3.54% (active).
